Assay outcomes deposited in PubChem BioAssay by National Center for Advancing Translational Sciences (NCATS).
Many of the other results were omitted from the sample, so hits are more common in it than they were.
L3MBTL1 inh = blocks human L3MBTL1; AlphaScreen L3MBTL1–H3K9me1 peptide binding; 230,000 compounds, 0.66% hits; Potency, µM (titrated, usually from 57.1 µM), actives largely listed as inhibitors; AID 485360; also: nearly all actives have a fitted effect of over 60% in size
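First, the protein-peptide complex forms for 30 min at room temperature (L3MBTL1 50 nM, biotinylated H3K9me1 peptide 75 nM). Next, compounds are pin-transferred and incubated 30 min. Finally, AlphaScreen beads are added and read after 30 min.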
KAT2A inh = blocks human GCN5L2 histone acetyltransferase; 390,000 compounds, 0.21% hits; AID 504327; GCN5L2 HAT assay, ThioGlo1 CoA-SH fluorescence; Potency, µM (doses to about 58.9 µM), usual class: inhibitors
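Enzyme at 20nM final was mixed with library compounds for 15 min at room temperature. Peptide H3(1-25) at 75uM, acetyl-CoA at 70uM and ThioGlo1 at 50uM were then added. Plates were read immediately and after 20 min (Ex340nm/Em540nm).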
RECQ1 inh-1 = inhibitors of human RECQ1 DNA helicase; RECQ1 DNA unwinding, red fluorescence kinetic read; 240,000 compounds, 0.54% hits; Potency, µM (top dose mostly 57.3 µM), hits mostly inhibitors; P46063; AID 2549; also: nearly all actives have a fitted effect of over 30% in size
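RECQ1T1 50 nM; forked duplex (20 bp + 30-nt ss tails) 200 nM, ATP 2 mM final; pH 8.0, 2 mM MgCl2, 2.5 ug/ml poly(dI-dC); 15 min compound preincubation; discontinuous kinetic read over 2 h at RT.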
KDM4E inh = blocks human JMJD2E demethylase activity | B2RXH2 | JMJD2E catalytic domain, FDH-coupled NADH fluorescence (FDH is formaldehyde dehydrogenase) | Potency, µM (titrated, usually from 57.1 µM), usual class: inhibitors | 230,000 compounds, 1.6% hits | AID 2147; active = well fitted inhibition curve with a large enough effect, not every such curve was filed as active; inconclusive = small, poorly fitted or top-dose-only effect, or another doubt; inactive = no such curve, though single readings can be large or run the other way; also: nearly all actives have a fitted effect of over 50% in size
APE1 inh = inhibitors of human APE1 endonuclease; recombinant APE1, TAMRA/BHQ-2 abasic DNA cleavage fluorescence; Potency, µM (doses to about 65.8 µM), hits mostly inhibitors; 350,000 compounds, 0.35% hits; AID 2517; also: nearly all actives have a fitted effect of over 55% in size
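Kinetic fluorescence read (525 ex/598 em nm, three reads 60 s apart) of AP-site incision; signal = third minus first read. Enzyme 0.75 nM, dual-labelled THF duplex 50 nM, compound preincubation 15 min RT.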
BLM inh = blocks DNA unwinding by human BLM helicase | recombinant BLM DNA unwinding, fluorescence dequenching | Potency, µM (highest dose often 56.1 µM), actives largely listed as inhibitors | 350,000 compounds, 0.2% hits | P54132; also: nearly all actives have a fitted effect of over 35% in size
Target sequence (P54132 whole entry, looked up): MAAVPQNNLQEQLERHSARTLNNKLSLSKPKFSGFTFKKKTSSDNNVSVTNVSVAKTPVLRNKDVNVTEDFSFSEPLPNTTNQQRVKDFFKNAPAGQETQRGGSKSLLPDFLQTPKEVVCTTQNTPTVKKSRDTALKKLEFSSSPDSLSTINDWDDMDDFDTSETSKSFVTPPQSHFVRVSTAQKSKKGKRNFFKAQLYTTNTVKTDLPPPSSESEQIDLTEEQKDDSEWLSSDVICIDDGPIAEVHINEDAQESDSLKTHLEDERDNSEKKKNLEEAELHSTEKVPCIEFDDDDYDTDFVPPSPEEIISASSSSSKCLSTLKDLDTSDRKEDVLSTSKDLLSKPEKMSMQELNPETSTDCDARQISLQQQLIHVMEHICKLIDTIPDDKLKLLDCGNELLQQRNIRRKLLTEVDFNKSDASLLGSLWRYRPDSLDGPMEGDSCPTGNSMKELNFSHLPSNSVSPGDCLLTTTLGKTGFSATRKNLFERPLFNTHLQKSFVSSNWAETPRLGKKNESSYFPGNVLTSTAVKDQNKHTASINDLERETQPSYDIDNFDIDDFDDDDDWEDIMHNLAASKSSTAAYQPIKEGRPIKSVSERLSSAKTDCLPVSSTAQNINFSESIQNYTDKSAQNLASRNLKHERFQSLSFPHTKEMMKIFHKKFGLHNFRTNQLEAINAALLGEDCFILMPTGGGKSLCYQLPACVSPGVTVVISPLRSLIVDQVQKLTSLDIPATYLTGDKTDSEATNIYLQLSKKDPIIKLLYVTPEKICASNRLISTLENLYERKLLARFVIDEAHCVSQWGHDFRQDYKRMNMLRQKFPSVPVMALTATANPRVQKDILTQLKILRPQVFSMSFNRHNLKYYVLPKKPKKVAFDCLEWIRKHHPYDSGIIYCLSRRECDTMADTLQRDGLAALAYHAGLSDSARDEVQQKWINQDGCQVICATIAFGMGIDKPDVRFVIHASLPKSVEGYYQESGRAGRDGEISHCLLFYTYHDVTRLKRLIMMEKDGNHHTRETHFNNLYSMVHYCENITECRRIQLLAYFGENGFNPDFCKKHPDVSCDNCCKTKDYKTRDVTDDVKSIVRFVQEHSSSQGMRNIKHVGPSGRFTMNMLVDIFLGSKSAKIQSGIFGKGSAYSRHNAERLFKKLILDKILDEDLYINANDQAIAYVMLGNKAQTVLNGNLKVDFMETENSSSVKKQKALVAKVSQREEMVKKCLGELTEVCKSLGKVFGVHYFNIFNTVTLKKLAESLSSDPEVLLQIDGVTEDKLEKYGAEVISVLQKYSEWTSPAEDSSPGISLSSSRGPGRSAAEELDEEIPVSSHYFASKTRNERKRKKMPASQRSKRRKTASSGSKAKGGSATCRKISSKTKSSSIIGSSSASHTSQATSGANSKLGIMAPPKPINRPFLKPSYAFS
RECQ1 conf = confirmation of human RECQ1 helicase inhibitors; shares compounds with RECQ1 inh-1; RECQ1 helicase DNA unwinding, fluorescence; Potency, µM (top dose mostly 229 µM), hits mostly inhibitors; 610 compounds, 28% hits; AID 2708; also: nearly all actives have a fitted effect of over 45% in size
RECQ1 ADP FP = counter-screen for RECQ1 inhibitors: ADP displacement; ADP fluorescence polarization displacement counterscreen; AID 2711; Potency, µM (series often up to 228 µM), actives largely listed as inhibitors; shares compounds with RECQ1 inh-1; 530 compounds, 27% hits; also: nearly all actives have a fitted effect of over 45% in size
RECQ1 inh-2 = confirmation of human RECQ1 helicase inhibitors. 1,100 compounds, 15% hits. AID 504841. shares compounds with RECQ1 inh-1. recombinant RECQ1 DNA unwinding, red fluorescence. Potency, µM (highest dose often 119 µM), usual class: inhibitors; also: nearly all actives have a fitted effect of over 50% in size
Of the large screens only hits and unclear results are named; the others gave an inactive call (follow-up assays come after a bar, where shown). Unless noted, calls follow the shape of the dose curve; as a rule, active = well fitted curve in the direction sought with a large enough effect; inconclusive = small, poorly fitted or top-dose-only effect, or another doubt; inactive = no such curve, though single readings can be large; an effect the other way counts as inactive or inconclusive.

CC(=O)c1cccc(S(=O)(=O)N2CCCC(c3nc(-c4ccc(C)o4)no3)C2)c1 (centres undefined)	RECQ1 inh-1 inconclusive | RECQ1 inh-2 inactive
COC(=O)Nc1ccc(S(=O)(=O)N2CCCC(C(=O)Nc3cccnc3)C2)cc1 (centres undefined)	none (no result: L3MBTL1 inh) | RECQ1 conf inactive | RECQ1 ADP FP inactive
Nc1nc(Nc2cccc(Cl)c2)nc(NCCO)c1[N+](=O)[O-]	RECQ1 inh-1 inconclusive, BLM inh inconclusive (no result: L3MBTL1 inh) | RECQ1 inh-2 50µM
Cc1ccc(NC(=S)NC(=O)c2sc3ccccc3c2Cl)c(C(=O)O)c1	KDM4E inh inconclusive | RECQ1 conf 89µM | RECQ1 ADP FP inconclusive
O=C(Nc1cccc(F)c1)C1CCCN(S(=O)(=O)c2cccc3cccnc23)C1 (centres undefined)	none (no result: L3MBTL1 inh, RECQ1 inh-1, KDM4E inh)
COc1cc(/C=C2\C(=O)ON=C2c2ccccc2)cc(OC)c1OC	KDM4E inh inconclusive
COc1ccc(-c2csc(NC(=O)c3ccc(S(=O)(=O)N4CCc5ccccc5C4)cc3)n2)cc1	KDM4E inh inconclusive | RECQ1 conf inactive | RECQ1 ADP FP inactive
Cc1cccc(N=C2NC(=O)/C(=C/C=C/c3ccco3)S2)c1	L3MBTL1 inh inconclusive, RECQ1 inh-1 35µM, KDM4E inh inconclusive, APE1 inh inconclusive, BLM inh inconclusive | RECQ1 inh-2 inconclusive
Cc1ccc(-c2cc(C(=O)Nc3c(C)n(C)n(-c4ccccc4)c3=O)[nH]n2)c(O)c1C	none
O=C(C1COc2ccccc2O1)N1CCc2ccccc21 (centres undefined)	L3MBTL1 inh inconclusive, RECQ1 inh-1 inconclusive, APE1 inh inconclusive | RECQ1 inh-2 13µM
CCOc1ccc2oc(-c3ccccc3)c(C(=O)O)c2c1	RECQ1 inh-1 inconclusive, KDM4E inh inconclusive | RECQ1 inh-2 inactive
Cc1ccc2nc(/C(C#N)=C/c3ccc(-c4ccc(F)cc4F)o3)[nH]c2c1	none (no result: L3MBTL1 inh, RECQ1 inh-1, KDM4E inh, APE1 inh)
CO[C@H]1C[C@@H]2C[C@H](O)C[C@@H](CC(=O)O[C@@H](/C=C\CC(C)C)C[C@@H]3CC[C@H](C)[C@@H](C1)O3)O2	none (no result: L3MBTL1 inh, KAT2A inh, KDM4E inh)
CCN1CCN(c2cc(C)c3cc(NC(=O)c4ccc(OC)c(OC)c4)ccc3n2)CC1	RECQ1 inh-1 22µM, KDM4E inh inconclusive (no result: L3MBTL1 inh) | RECQ1 inh-2 inconclusive
CN(C)c1ccc(/C=C/C=C2/SC(=S)N(c3ccccc3)C2=O)cc1	L3MBTL1 inh 4.5µM, RECQ1 inh-1 1.4µM | RECQ1 conf 3.5µM | RECQ1 ADP FP inconclusive
CC(C)(C)NC(=O)C(c1ccc(I)cc1)N(CCN1CCOCC1)C(=O)CCCNC(=O)c1ccccc1 (centres undefined)	none (no result: L3MBTL1 inh, KAT2A inh)
Cc1ccc2nc(-c3cccc(NC(=O)c4cccc5ccccc45)c3)oc2c1	none (no result: L3MBTL1 inh, RECQ1 inh-1, KDM4E inh, APE1 inh)
CC(=O)Nc1ccc(SCC(=O)c2ccc(Br)s2)cc1	none (no result: L3MBTL1 inh, RECQ1 inh-1, KDM4E inh)
NC(=O)C1CCN(c2nc(-c3cccc([N+](=O)[O-])c3)cs2)CC1	none (no result: L3MBTL1 inh, KAT2A inh, RECQ1 inh-1, KDM4E inh, BLM inh)
Cc1nn(-c2ccccc2)c(Cl)c1C(=O)NCc1cccs1	RECQ1 inh-1 inconclusive | RECQ1 inh-2 inactive
O=C(Cn1nc(C(=O)O)c2ccccc2c1=O)Nc1nc(-c2ccccc2)cs1	none | RECQ1 conf inactive | RECQ1 ADP FP inactive
CCNc1ccc(C(=O)OCC(=O)NCCN2C(=O)CSC2=O)cc1[N+](=O)[O-]	RECQ1 inh-1 inconclusive | RECQ1 inh-2 inactive
CC(=O)Nc1ccc(C)cc1-c1nc2ccccc2n(CC(=O)Nc2cc(Cl)ccc2C)c1=O	none (no result: L3MBTL1 inh, RECQ1 inh-1, KDM4E inh, APE1 inh)
CCOC(=O)c1c(-c2ccc(C)o2)csc1NC(=O)CSc1nncs1	KAT2A inh inconclusive, RECQ1 inh-1 1.8µM, KDM4E inh inconclusive, APE1 inh inconclusive | RECQ1 conf inactive | RECQ1 ADP FP inactive
O=C(CSc1ccc(-c2ccco2)nn1)NCCc1ccccc1	RECQ1 inh-1 40µM, KDM4E inh inconclusive, APE1 inh inconclusive (no result: L3MBTL1 inh) | RECQ1 inh-2 inactive
